Rows were chosen to be rich in hits. Some 10% of all compounds tested hit in one or more screens of this group.
RORgamma inh – blocks mouse ROR gamma transcriptional activity; P51450; AID 2551; 5.4% of 310,000 active; Potency, µM (doses to about 53.6 µM), for inactives: at the top dose activity change, negative = inhibition, usual class: inhibitors; Drosophila S2 Gal4-RORgamma UAS-luciferase reporter, 20 h; further: on the % scale 0 is the no-effect control and ±100 the full control effect; nearly all actives have a fitted effect of over 60% in size
Target sequence (P51450 whole entry, looked up, the tested form may be a part): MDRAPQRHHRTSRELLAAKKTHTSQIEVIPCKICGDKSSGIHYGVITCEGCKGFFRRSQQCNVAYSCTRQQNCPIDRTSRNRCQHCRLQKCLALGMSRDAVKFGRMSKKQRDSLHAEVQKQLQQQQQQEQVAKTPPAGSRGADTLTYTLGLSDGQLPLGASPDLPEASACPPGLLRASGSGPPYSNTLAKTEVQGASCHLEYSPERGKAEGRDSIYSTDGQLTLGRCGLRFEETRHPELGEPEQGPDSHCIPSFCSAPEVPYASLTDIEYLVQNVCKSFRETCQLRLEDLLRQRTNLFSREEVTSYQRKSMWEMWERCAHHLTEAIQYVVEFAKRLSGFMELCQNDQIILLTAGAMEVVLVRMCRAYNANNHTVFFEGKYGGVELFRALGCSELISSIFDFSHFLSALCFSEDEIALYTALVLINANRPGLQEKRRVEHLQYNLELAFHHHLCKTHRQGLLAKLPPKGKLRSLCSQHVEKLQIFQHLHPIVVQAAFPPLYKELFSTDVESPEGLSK
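In this cell-based reporter format, copper sulfate (700 uM final) drives Gal4–ROR gamma fusion expression from a metallothionein promoter in Drosophila Schneider cells; compounds preincubated 1 hr, reporter read after 20 hr at ambient temperature.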
KB-3-1 cytotox – kills parental KB-3-1 adenocarcinoma cells | KB-3-1 viability, CellTiter-Glo ATP luminescence, 72 h | Potency, µM (doses to about 46.1 µM), hits mostly cytotoxic | 1.4% of 400,000 active | AID 1347075; further: on the % scale 0 is the no-effect control and ±100 the full control effect; nearly all actives have a fitted effect of over 60% in size
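Parental KB-3-1 viability, qHTS format: 72 h compound exposure, 37 °C; CellTiter-Glo; media-only wells and DMSO plates as controls; concentration-effect fits on corrected data.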
VP16 counter – Gal4-VP16 reporter inhibition counter-screen; Drosophila S2 Gal4-VP16 UAS-luciferase, luminescence, 20 h; Potency, µM (titrated, usually from 53.6 µM), for inactives: at the top dose activity, negative = inhibition, actives largely listed as inhibitors; 3.5% of 310,000 active;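 further: Gal4-VP16 expression switched on by copper sulfate through the metallothionein promoter; on the % scale 0 is the no-effect control and ±100 the full control effect; nearly all actives have a fitted effect of over 50% in size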
KB-V1 MDR tox – KB-V1 MDR subline cytotoxicity; 3.4% of 400,000 active; KB-V1 MDR cells viability, CellTiter-Glo, 72 h; Potency, µM (top dose mostly 46.1 µM), usual class: cytotoxic; further: on the % scale 0 is the no-effect control and ±100 the full control effect; nearly all actives have a fitted effect of over 60% in size
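Cells of the MDR subline KB-V1 are plated, dosed with compound at multiple concentrations, and incubated 72 h at 37 degrees C; CellTiter-Glo is then added and luminescence read after 10 min.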
SW480 rerep – inducers of DNA re-replication in SW480 colon cancer cells. Potency, µM (titrated, usually from 46.1 µM), for the others: at the highest dose re-replication activation, actives largely listed as activators. SW480 DNA re-replication, Hoechst DNA content imaging, 48 h. AID 624297. 1.8% of 340,000 active; further: % of control where 0% means no effect; nearly all actives have a fitted effect of over 55% in size
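Quantitative HTS format with DMSO vehicle controls; 48 hr drug incubation at 37 C, then 40 min Hoechst staining and scanning imager measurement at 405 nm excitation.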
MCF10A rereplic – induces DNA re-replication in MCF 10a normal breast cells; MCF 10A DNA re-replication, Hoechst nuclear intensity, 48 h; 2.9% of 350,000 active; Potency, µM (doses to about 46.1 µM), for the others: top-dose activity, positive = re-replication, hits mostly activators; further: % of control where 0% means no effect; nearly all actives have a fitted effect of over 50% in size
* hit, by the source's call; [ ] = another dose, or the depositor's remark. The call rests on the fitted dose curve; in most records, active means well fitted curve in the direction sought with a large enough effect; inconclusive means small, poorly fitted or top-dose-only effect, or another doubt; inactive means no such curve, though single readings can be large; an effect the other way counts as inactive or inconclusive. Potency means the concentration at half of the fitted maximal effect.

Screening CCOc1ccccc1NC(=O)Nc1cccc(S(N)(=O)=O)c1 returned RORgamma inh -0.1%, KB-3-1 cytotox inactive, VP16 counter 14.4%, KB-V1 MDR tox inactive, SW480 rerep -4.5%[9.22 µM] and MCF10A rereplic -2.8%.
For CCCC(=O)Nc1ccccc1NC(=O)c1ccc(OCC)cc1 the results were RORgamma inh 14.6%, KB-3-1 cytotox inactive, VP16 counter -1.7%, KB-V1 MDR tox inactive, SW480 rerep -100.6% and MCF10A rereplic 1.0%.
`CCOc1ccccc1CNC(=O)c1cc(-c2ccc(OC)cc2)nc2ccc(C(C)C)cc12` gave KB-3-1 cytotox inactive and KB-V1 MDR tox inactive.
N#C/C(=C(/O)CN1CCCC1)c1nc(-c2ccccc2)cs1 was read as RORgamma inh 1.3%, KB-3-1 cytotox inactive, VP16 counter 16.3%, KB-V1 MDR tox inactive, SW480 rerep 38.2% and MCF10A rereplic 4.6%.
O=C(Nc1ncc(Cc2cccc(C(F)(F)F)c2)s1)c1ccc(-c2cccc([N+](=O)[O-])c2)o1 was read as RORgamma inh 7.08µM*, KB-3-1 cytotox inactive, VP16 counter 4.47µM*, KB-V1 MDR tox inconclusive, SW480 rerep 1.9% and MCF10A rereplic inconclusive.
CCOC(=O)c1ccc(NC(=S)Nc2ccc(C)cc2)cc1 was read as RORgamma inh 12.6µM*, KB-3-1 cytotox inactive, VP16 counter inconclusive, KB-V1 MDR tox inactive, SW480 rerep 4.7% and MCF10A rereplic -1.7%.
For CCOC(=O)/C(N=Nc1ccc(C(=O)O)cc1[N+](=O)[O-])=C(\C)O the results were RORgamma inh inconclusive, KB-3-1 cytotox inactive, VP16 counter -0.2%, KB-V1 MDR tox inactive, SW480 rerep -66.5% and MCF10A rereplic 3.66µM*.
For CC1=NN(C(=O)c2ccc(Cn3cc([N+](=O)[O-])cn3)cc2)C(O)(C(F)(F)F)C1 (centres undefined) the results were RORgamma inh 10µM*, KB-3-1 cytotox inactive, VP16 counter 12.6µM*, KB-V1 MDR tox inactive, SW480 rerep -12.5% and MCF10A rereplic 0.4%.
`O=C(c1cc(F)ccc1F)C1CCCN(C(=O)c2ccc(F)cc2Cl)C1` (centres undefined) gave RORgamma inh inconclusive, KB-3-1 cytotox inactive, VP16 counter -4.9%, KB-V1 MDR tox 11.6µM*, SW480 rerep 6.7% and MCF10A rereplic inconclusive.
`S=C(NCc1ccco1)Nc1cccc(Cl)c1Cl` gave RORgamma inh -103.5%, KB-3-1 cytotox inactive, VP16 counter -17.8%, KB-V1 MDR tox inactive, SW480 rerep -2.0% and MCF10A rereplic 11.1%.
For CCOc1ccccc1NC(=S)NCCCn1ccnc1 the results were RORgamma inh -1.4%, KB-3-1 cytotox inactive, VP16 counter -8.5%, KB-V1 MDR tox inconclusive, SW480 rerep inconclusive and MCF10A rereplic 0.581µM*.
Screening C/C(CC(=O)Nc1ccc(C)c(Cl)c1)=N\NC(=O)c1ccncc1 returned RORgamma inh inconclusive, KB-3-1 cytotox inactive, VP16 counter 22.0%, KB-V1 MDR tox inactive, SW480 rerep 10.1% and MCF10A rereplic 16.3%.
`Cc1ccc(C(=O)C=Cc2cccc(C)c2)cc1` gave KB-3-1 cytotox inactive, KB-V1 MDR tox inactive, SW480 rerep inconclusive and MCF10A rereplic 18.4µM*.
CNC(=O)C[C@@H]1C(=O)N(c2ccc(OC)cc2)CC1(C)C was read as KB-3-1 cytotox inactive and KB-V1 MDR tox inactive.
`COc1cc(OC)cc(C(=O)N[C@H](C(=O)NC2=NCCS2)C(C)C)c1` gave KB-3-1 cytotox inactive, KB-V1 MDR tox 11.6µM*, SW480 rerep -1.4% and MCF10A rereplic -1.0%.
COc1ccc(S(=O)(=O)/N=C2\C=C(Nc3ccc(O)cc3)C(=O)c3ccccc32)cc1 was read as RORgamma inh 10µM*, KB-3-1 cytotox 5.17µM*, VP16 counter 5.62µM*, KB-V1 MDR tox 16.4µM*, SW480 rerep 16.4µM* and MCF10A rereplic 4.61µM*.
`C/C=C/C(=O)[C@@H](C)[C@@H](/C=C/C[Si](C)(C)C)C(C)C` gave RORgamma inh 0.9% and VP16 counter -1.6%.
`c1ccc(-c2csc3ncnc(N4CCOCC4)c23)cc1` gave RORgamma inh -0.3%, KB-3-1 cytotox inactive, VP16 counter 2.0%, KB-V1 MDR tox inactive, SW480 rerep -1.6% and MCF10A rereplic 10.0%.
For Cc1ccc(C)c(C(=O)Nc2cc(C)nn2-c2nc(C)cc(C)n2)c1 the results were RORgamma inh 0.501µM*, KB-3-1 cytotox 20.6µM*, VP16 counter inconclusive, KB-V1 MDR tox inconclusive, SW480 rerep 8.1% and MCF10A rereplic inconclusive.
For Nc1ccccc1SCC(=O)N1CCc2ccccc21 the results were RORgamma inh 23.2%, KB-3-1 cytotox inactive, VP16 counter 13.2%, KB-V1 MDR tox inactive, SW480 rerep -0.7% and MCF10A rereplic 0.8%.
CSCC[C@H](NC(=O)OC(C)(C)C)c1nnc(SCc2cccc(F)c2)o1 was read as RORgamma inh 5.6%, KB-3-1 cytotox inactive, VP16 counter -6.4%, KB-V1 MDR tox inactive, SW480 rerep -0.9% and MCF10A rereplic -4.9%.
For O=C1CC(Cc2ccc(Cl)cc2)C(=O)N1c1ccncc1 (centres undefined) the results were RORgamma inh inconclusive, KB-3-1 cytotox inactive, VP16 counter -13.6%, KB-V1 MDR tox inactive, SW480 rerep 0.1% and MCF10A rereplic -3.0%.
For CCOc1cc(CNc2ccc3c(c2)OCCO3)cc(Br)c1OC the results were RORgamma inh 46.0%, KB-3-1 cytotox 1.64µM*, VP16 counter 10.7%, KB-V1 MDR tox 2.06µM*, SW480 rerep 7.31µM* and MCF10A rereplic 1.64µM*.
`COc1ccc(C)cc1Nc1n[n+](-c2ccccc2)c(-c2c(Cl)cccc2Cl)s1` gave RORgamma inh 7.08µM*, KB-3-1 cytotox inconclusive, VP16 counter 15.8µM*, KB-V1 MDR tox inconclusive, SW480 rerep inconclusive and MCF10A rereplic inconclusive.
For CCC(C)(C)c1ccc(Oc2ccc(N)cc2)cc1 the results were RORgamma inh -12.7%, KB-3-1 cytotox inactive, VP16 counter 7.94µM*, KB-V1 MDR tox inactive, SW480 rerep 18.1% and MCF10A rereplic 14.6µM*.
CCOc1cc(/C=N\NC(=O)c2c(C)nc3ccccn23)ccc1O was read as RORgamma inh 22.9%, KB-3-1 cytotox inactive, VP16 counter -1.6%, KB-V1 MDR tox inactive, SW480 rerep -4.0% and MCF10A rereplic inconclusive.
`COc1cc2oc(=O)c(CC(=O)N3CCCCC3)c(C)c2cc1OC` gave KB-3-1 cytotox inactive and KB-V1 MDR tox inactive.
`COc1ccc(-c2nc(CSCC(=O)NCCCN3CCCC3=O)c(C)o2)cc1` gave RORgamma inh -24.1%, KB-3-1 cytotox inactive, VP16 counter 11.2µM*, KB-V1 MDR tox inactive, SW480 rerep -0.3% and MCF10A rereplic -1.6%.
